# According to PubChem BioAssay AID1851 (National Center for Advancing Translational Sciences (NCATS), 2009):
# About 4,000 (25%) of roughly 16,000 compounds were called active. About 26% were inconclusive and are not listed. The call rests on the fitted dose curve; in most records, active means well fitted curve in the direction sought with a large enough effect; inconclusive means small, poorly fitted or top-dose-only effect, or effect the other way; inactive means no such curve, though single readings can be large or run the other way. These entries were drawn from the full list.
# Molecular target: Cytochrome P450 2C9 (Homo sapiens) (UniProt P11712)
# Assay: Cytochrome panel assay with activity outcomes
# Details: recombinant CYP, pro-luciferin dealkylation, luminescence, p450-cyp2c9; series mostly up to 57.1 µM; activity, negative = inhibition: at the top concentration
# On the % scale 0 is the no-effect control and ±100 the full control effect.
# Chain of Cytochrome P450 2C9 (Homo sapiens) (P11712 whole entry, looked up): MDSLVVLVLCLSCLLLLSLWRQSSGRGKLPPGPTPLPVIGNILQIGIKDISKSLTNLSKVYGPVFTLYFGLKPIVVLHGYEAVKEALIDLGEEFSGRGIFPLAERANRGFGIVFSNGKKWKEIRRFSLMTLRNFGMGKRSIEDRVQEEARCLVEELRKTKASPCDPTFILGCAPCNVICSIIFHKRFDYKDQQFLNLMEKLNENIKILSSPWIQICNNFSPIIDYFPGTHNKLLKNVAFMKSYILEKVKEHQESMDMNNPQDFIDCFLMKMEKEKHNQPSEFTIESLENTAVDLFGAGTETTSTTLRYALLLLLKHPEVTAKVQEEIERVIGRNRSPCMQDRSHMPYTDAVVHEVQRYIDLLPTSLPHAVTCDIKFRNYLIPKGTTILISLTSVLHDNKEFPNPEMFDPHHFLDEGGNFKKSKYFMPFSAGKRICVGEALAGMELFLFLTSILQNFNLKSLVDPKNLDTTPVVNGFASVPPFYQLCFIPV
Compound,"activity, negative = inhibition",AC50
Cc1ncc(CO)c(CO)c1O,7.59% [at 25.6 µM] (inactive),–
CC1=NN(C(=O)c2ccncc2)C(=O)[C@@H]1N=Nc1ccc2ccccc2c1,-11.2% [at 11.4 µM] (inactive),–
COc1cc(C2SCCCCCCCCCCSC(c3ccc(O)c(OC)c3)SCCCCCCCCCCS2)ccc1O (stereo unspecified),10.3% [at 11.4 µM] (inactive),–
CC(=O)NC1(c2cccc(F)c2)CCN(CC(=O)NC(C)C)CC1,-0.525% (inactive),–
Cn1cccc1C(=O)N1CCC2(CCN(C(=O)Nc3ccccc3)CC2)CC1,7.74% (inactive),–
CC(C)c1ccccc1-n1c(SCC(=O)N2CCN(c3ccccc3)CC2)nnc1-c1cccnc1,–,11.2 µM (active)
O=C(COc1ccc(Br)cc1)N1CCC(c2ccccc2)C1 (stereo unspecified),–,14.1 µM (active)
CCc1cccc2c3c([nH]c12)[C@@](CC)(CC(=O)O)OCC3,-43.4% [at 25.6 µM] (inactive),–
O=c1c(-c2ccc(F)c(F)c2)nc2cncnc2n1Cc1ccccc1Cl,–,5.01 µM (active)
CCC(C)OC(=O)C1=C(C)NC(=O)CC1c1ccccc1OC (stereo unspecified),–,7.08 µM (active)
Cc1ccc(N=Nc2ccc(N)cc2C)c(S(N)(=O)=O)c1,-8.16% [at 11.4 µM] (inactive),–
Cc1ccc(NC(=O)c2c(C(F)(F)F)nn(C)c2SCc2cccc(C(F)(F)F)c2)cc1C,–,0.891 µM (active)
COc1ccc(COC(=O)N/N=C2/C[C@@H](O)[C@@H](O)[C@@H]3[C@@H]4C(=O)N(c5cccc(Oc6ccccc6)c5)C(=O)[C@H]4CC[C@H]23)cc1,-15.2% [at 11.4 µM] (inactive),–
CC(C)(C)NC[C@H](O)c1cc(O)cc(O)c1,–,inactive
Clc1ccccc1-c1ccc2ncnc(NCCN3CCOCC3)c2c1,24.6% [at 2.29 µM] (inactive),–
O=C(N/N=C/c1c[nH]c2ccccc12)c1ccn(Cc2ccc(Cl)cc2Cl)n1,–,1.26 µM (active)
CC(C)NCC[C@@H](O)c1cc2ccccc2o1,17.2% [at 11.4 µM] (inactive),–
O=c1c(-c2cccs2)nc2cnc(N3CCNCC3)nc2n1Cc1cccs1,–,12.6 µM (active)
N#CCCn1c(=O)c(CCc2ccccc2)nc2cnc(Nc3ccccc3)nc21,18.1% (inactive),–

Compound,"activity, negative = inhibition",AC50
COc1ccc(/C=N/NC(=O)c2ccccc2)cc1CN1CCN(c2ccc(F)cc2)CC1,–,11.2 µM (active)
COc1ccccc1-c1cncnc1Nc1ccc(F)cc1,-21.5% [at 2.29 µM] (inactive),–
O=C1OCCC1Sc1nnnn1-c1ccccc1 (stereo unspecified),-15.2% (inactive),–
CCNc1ncc2nc(-c3ccc(Cl)cc3)c(=O)n(C)c2n1,-25.8% (inactive),–
Cn1c(=O)c(-c2cccs2)nc2cnc(OCc3ccccc3)nc21,-29.1% (inactive),–
Cc1cccc(NC(NC(=O)c2cccnc2)C(Cl)(Cl)Cl)c1 (stereo unspecified),–,2.24 µM (active)
Nc1nc(Cl)nc2c1ncn2[C@@H]1O[C@@H](CO)[C@@H](O)[C@H]1O,-24.4% (inactive),–
Cc1ccc(NC(=O)C2C3CCCC2C3c2ccccc2)cc1C (stereo unspecified),-6.97% (inactive),–
NC(=Nc1ccccc1)NC(=O)c1nc(Cl)c(N)nc1N,-6.89% (inactive),–
O=c1cc(CSc2ccccc2)[nH]c(=S)[nH]1,-6.77% (inactive),–
CCCCN(C(=S)Nc1ccccc1)C1CCS(=O)(=O)C1 (stereo unspecified),-5.84% (inactive),–
CCNc1ncc2nc(-c3ccc(Cl)cc3)c(=O)n(C[C@H]3CCCO3)c2n1,-1.79% (inactive),–
C[C@@H](c1ccccc1)N1C(=O)[C@H]2[C@H]3[C@H](O)[C@H](O)C/C(=N/OCc4ccccc4)[C@@H]3CC[C@@H]2C1=O,-23.4% [at 11.4 µM] (inactive),–
COC(=O)c1c(C)oc2ccc(N(C(=O)c3ccncc3)S(=O)(=O)c3ccccc3)cc12,–,2.51 µM (active)
O=c1c(-c2ccc(Cl)cc2)nc2cnc(N3CCNCC3)nc2n1Cc1cccs1,–,20 µM (active)
O=C(/C=C/c1ccc(Br)cc1)NC1CCCCCC1,10.2% (inactive),–
COc1ccc(CNc2ccnc(-c3ccccc3Cl)n2)c(OC)c1,-11.5% [at 2.29 µM] (inactive),–
O=C1c2ccccc2C(=O)N1CC1c2ccccc2CCN1S(=O)(=O)c1ccccc1 (stereo unspecified),–,3.16 µM (active)
Cc1nn2c(C)nc3sc4c(c3c2nc1=O)CC(C)(C)OC4,-21% (inactive),–

Compound,"activity, negative = inhibition",AC50
O=C(Oc1ccccc1)N1CCC[C@@]2(CCN(c3ccncc3)C2)C1,–,10 µM (active)
C/C(CCN1CCCc2nc(C)c(C)cc21)=N\OC[C@@H](C)[C@H](OCc1ccccc1)C(C)C,24.5% [at 11.4 µM] (inactive),–
COc1cccc(-c2nc(NCc3cnc(C)cn3)c3ccccc3n2)c1,0.563% [at 2.29 µM] (inactive),–
Cc1nonc1NC(=O)OCCN1CCOC1=O,-14.1% (inactive),–
CN[C@H](CC(=O)O)C(=O)O,11.3% (inactive),–
CC(C)(N)C(=O)N[C@@H]1C(=O)N2[C@@H]1SC(C)(C)[C@H]2C(=O)O,14.5% [at 11.4 µM] (inactive),–
CN(CCO)c1nc(N)c2c(N)nc3c(c2c1C#N)CC(=O)N3C1CCCC1,–,1.41 µM (active)
CCC(=O)[C@@]1(C)[C@H](C)C[C@@H]2[C@@H]3CCC4=CC(=O)C=C[C@@]4(C)[C@H]3[C@H](O)C[C@]21C,-3.76% [at 25.6 µM] (inactive),–
COc1cc(S(C)=O)ccc1-c1nc2ncccc2[nH]1 (stereo unspecified),-9.95% [at 25.6 µM] (inactive),–
Nc1nc(Br)c2ccccc2c1-c1ccc(F)cc1,-33.3% (inactive),–
CNc1nc(-c2ccccc2CN(C)C)nc2ccccc12,4.11% [at 2.29 µM] (inactive),–
COc1ccc(-c2nc(CSCC(=O)NCC3CCCO3)c(C)o2)cc1OC (stereo unspecified),-29.9% (inactive),–
Cc1cnc(CNc2ncnc3ccc(-c4ccccc4Cl)cc23)cn1,-25% [at 2.29 µM] (inactive),–
O=c1[nH]cc(CS(=O)(=O)Cc2c[nH]c(=O)[nH]c2=O)c(=O)[nH]1,-2.59% [at 11.4 µM] (inactive),–
O=C1NCCN1Cc1ccccc1F,–,12.6 µM (active)
COCCNC(=O)c1cn(Cc2c(F)cccc2Cl)nn1,-7.08% (inactive),–
O=[N+]([O-])c1cccc2cn[nH]c12,3.18% (inactive),–
CCOc1ccc(-c2nnn(CC(=O)Nc3cc(OC)ccc3OC)n2)cc1OCC,-21.2% (inactive),–
